# Test results as given in PubChem BioAssay (EPA / NIEHS).
# Where “and” joins values, the source holds several entries; their conditions need not be identical. Equal entries are not always repeated. Inconclusive results are not listed. Calls of active or inactive are those of the source. The calls were made as follows: active = hit-call score of the fitted dose curve at least 0.9, where 1 is the maximum; inconclusive = response in the unintended direction; inactive = score below 0.9.
# Experiment: ATG_XTT_Cytotoxicity: Cytotoxicity Assessment in the Attagene TRANS-FACTORIAL HepG2 Assay (AID 2283584);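 as to AC50: cells exposed to compound for 24 h before reading; active means loss of viability signal versus DMSO baseline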
# Outline: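 XTT readout of cell number in transfected HepG2 cells, 24 h post-dosing; DMSO serves as negative control and baseline, with activity taken as loss of viability signal.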
SMILES,outcome,AC50
O=C(O)C(=O)O,inactive,
CCCCCCCCCCCC,,89.9 µM (active)
CCCCN(C)C,inactive,
CC(C)(c1ccc(Oc2ccc(N)cc2)cc1)c1ccc(Oc2ccc(N)cc2)cc1,,48.6 µM (active)
O=C(NCc1ncc(C(F)(F)F)cc1Cl)c1c(Cl)cccc1Cl,inactive,
CC(C)[C@@H]1CC[C@@H](C)C[C@H]1O,inactive,
CCOC(=O)CN[C@@H](C(=O)N1CC[C@H]1C(=O)NCc1ccc(/C(N)=N/O)cc1)C1CCCCC1,inactive,
C=C(c1ccc(C(=O)O)cc1)c1cc2c(cc1C)C(C)(C)CCC2(C)C,,25.3 µM (active)
CCC1CO1 (centres undefined),inactive,
Clc1ccc2c(Cl)ccnc2c1,inactive,
CC(C)CCOCCC(C)C,inactive,
Oc1cc2ccccc2cc1O,inactive,
CCOC=O,inactive,
OCCN1CN(CCO)CN(CCO)C1,inactive,
Clc1ccc(Nc2nnc(Cc3ccncc3)c3ccccc23)cc1,inactive,
NC(=NCCCCCCN=C(N)/N=C(\N)Nc1ccc(Cl)cc1)/N=C(\N)Nc1ccc(Cl)cc1,,31.6 µM (active)
CC[N+](CC)(CC)Cc1ccccc1,inactive,

SMILES,outcome,AC50
O=C(O)CN(CCCN(CC(=O)O)CC(=O)O)CC(=O)O,inactive,
CCCCCCCCCCCC[N+](C)(C)Cc1ccccc1,,24.2 µM (active) and 31.9 µM (active)
CCc1cccc(CC)c1N(COC)C(=O)CS(=O)(=O)O,inactive,
CCCCCc1ccc(O)cc1,inactive,
Cc1ccccc1OCC(=O)O,inactive,
C=Cc1ccc(O)c(OC)c1,inactive,
CCC(=O)O,inactive,
CC1CCC(C(=O)O)CC1 (centres undefined),inactive,
c1cc[nH]c1,inactive,
COCC1CCC(CO)CC1 (centres undefined),inactive,
Nc1ccn([C@@H]2O[C@H](CO)[C@@H](O)C2O)c(=O)n1 (some centres undefined),inactive,
CCCCCCCC(OC)OC,inactive,
C/C=C/C(=O)C1=C(C)CCCC1(C)C,inactive,
CCO[Si](CCC1CCC2OC2C1)(OCC)OCC (centres undefined),inactive,
COc1ccc(C#N)cc1,inactive,
O=C1c2ccc(O)c(O)c2C(=O)c2c(O)ccc(O)c21,inactive,
CC(C)c1c(C(=O)Nc2ccccc2)c(-c2ccccc2)c(-c2ccc(F)cc2)n1CC[C@@H](O)C[C@@H](O)CC(=O)O,inactive,
